Molecular target: Solute carrier family 2, facilitated glucose transporter member 1 (Homo sapiens) (UniProt P11166)
Assay: ST_JUDE_LEISH: Cytotoxicity at 2uM final concentration against transgenic Leishmania Mexicana promastigotes LmGLUT1 that are glucose transport deficient and complemented with the human glucose transporter GLUT1. Activity is measured by DNA content using SYBR green in vitro
Type: functional

Sequence of Solute carrier family 2, facilitated glucose transporter member 1 (Homo sapiens) (P11166 whole entry): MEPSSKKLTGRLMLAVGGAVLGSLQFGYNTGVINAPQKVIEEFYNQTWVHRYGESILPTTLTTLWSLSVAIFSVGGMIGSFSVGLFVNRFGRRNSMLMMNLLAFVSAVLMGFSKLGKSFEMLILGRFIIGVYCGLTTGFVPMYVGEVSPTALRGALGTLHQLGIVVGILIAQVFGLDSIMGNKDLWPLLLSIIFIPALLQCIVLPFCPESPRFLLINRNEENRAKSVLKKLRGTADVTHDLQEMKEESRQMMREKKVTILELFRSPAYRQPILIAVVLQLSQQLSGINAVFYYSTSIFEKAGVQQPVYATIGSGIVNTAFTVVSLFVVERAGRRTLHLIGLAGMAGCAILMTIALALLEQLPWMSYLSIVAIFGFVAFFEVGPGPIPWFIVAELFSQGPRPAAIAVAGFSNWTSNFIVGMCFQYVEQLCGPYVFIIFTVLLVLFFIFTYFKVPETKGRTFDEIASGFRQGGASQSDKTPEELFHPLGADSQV

Compound	inhibition
N=c1n(CCN2CCCCC2)c2ccccc2n1CC(=O)c1cccc([N+](=O)[O-])c1	2.8%
O=C(Nc1ccc(C(=O)OCC2CCCCC2)cc1)N[C@@H](Cc1ccc(O)cc1)C(=O)NC1CCN(Cc2ccc(O)cc2)C1 (stereo partly drawn)	3.7%
N#Cc1cccc(NC(=O)Nc2ccc3c(c2)CN(Cc2c[nH]c4ncccc24)C3)c1	6.66%
COC(=O)CNC(c1ccccc1)c1cc(Br)ccc1NC(=O)c1ccccc1Br (stereo not drawn)	7.18%
Cc1c(S(=O)(=O)Nc2ccc3nccc(N4CCN[C@H](C)C4)c3c2)sc2ccc(Cl)cc12	-0.53%
c1ccc2c(NCCCCCCCCCNc3ccnc4ccccc34)ccnc2c1	-0.85%
Cc1cc(N2CCOCC2)nc(Nc2ccc(NC(=O)c3cccc4ccccc34)cc2)n1	7.25%
CCCNC(=O)C1Cc2c([nH]c3ccc(Br)cc23)C2(CCN(CCc3ccccc3)CC2)N1 (stereo not drawn)	-1.4%
CN(C)CCCN1CCN(Cc2ccc(-c3ccc(-c4nc5ccccc5[nH]4)s3)cc2)CC1	11.2%
CC(CCc1ccc(OCc2ccccc2)cc1)NCC(O)c1ccccc1 (stereo not drawn)	-1.32%
CCN(CC)CCn1c(=N)n(CC(O)c2ccc(Cl)c(Cl)c2)c2ccccc21 (stereo not drawn)	7.87%
CN1CCCN(Cc2ccc(-c3ccc(NC(=O)c4ccc(Cl)cc4)cc3)cc2)CC1	63.1%
NC(=O)c1cccc(Nc2nccc(Nc3ccc(Oc4c(Cl)cccc4Cl)c(Cl)c3)n2)c1	9.27%
CCc1c(CCNC/C=C/C=C/CNCCc2ccc(OC)c(OC)c2CC)ccc(OC)c1OC	3.5%
Fc1ccc2[nH]c(-c3ccc(-c4cccc(CN5CCCCC5)c4)cc3)nc2c1	1.59%
Cc1cccc2nc(-c3cccc(-c4cccc(C(=O)NCc5nccn5C)c4)c3)[nH]c12	11.5%
Oc1ccc(-c2cc(COc3ccccc3C(F)(F)F)c(C3=CCNCC3)cc2COc2ccccc2C(F)(F)F)cc1	2.69%
COc1ccc2nccc([C@@H](O)CN3CCC(NCc4cnc5c(c4)NC(=O)CS5)C(F)C3)c2c1 (stereo partly drawn)	-0.32%
COc1ccc(CC2(c3ccc(F)cc3)N=C(N)N(CCCc3ccccc3)C2=O)cc1 (stereo not drawn)	5.85%
FC(F)(F)c1cc(C(F)(F)F)c2cc(CNCCCNc3nc4ccccc4[nH]3)[nH]c2c1	-1.02%

Compound	inhibition
Cc1cc(=NN=CC=Cc2ccccc2)c2cc(F)ccc2[nH]1	0.37%
Cc1cccc2nc(-c3cccc(-c4cccc(NC(=O)c5ccoc5)c4)c3)[nH]c12	5.99%
CN(C)c1ccc(CN2CCCC(CNC(=O)c3ccc(-c4cccc(C(F)(F)F)c4)s3)C2)cc1 (stereo not drawn)	1.33%
Cc1cc(NCCc2ccccc2)nc(N/C(=N/CC(=O)OC(C)(C)C)Nc2ccc(C(F)(F)F)cc2)n1	4.08%
CC(C)NCc1cccc(-c2ccc(NC(=O)c3cccc(C#N)c3)cc2)c1	0.25%
COc1ccc2nc(C)cc(Nc3ccc(N4CCN(C)CC4)cc3)c2c1	0.93%
O=[N+]([O-])c1ccc(Nc2nc(N/N=C/c3cc(Cl)cc(Cl)c3O)nc(Nc3ccccc3)n2)cc1	2.04%
CCOc1c(C)cc(C(F)(F)F)cc1CNCCCNc1cc(=O)c2ccccc2[nH]1	5.27%
COc1cc2c(cc1OC)CN(c1cc(N)c3cc(OC)c(OC)cc3n1)CC2	1.34%
CN(Cc1ccc(C#N)cc1)C1CCN(c2cc(NC(=O)c3cccc(F)c3)ccn2)CC1	-1.86%
COc1ccc(NC(=O)Nc2cccc(-c3cccc(-c4nc5ccccc5[nH]4)c3)c2)cc1	-1.96%
O=C(/C=C/c1ccc(Cl)cc1)NCCCCCN1CCCC(C(=O)Nc2cccc(Cl)c2)C1 (stereo not drawn)	2.85%
CNCCNCc1cccc(-c2ccc(-c3nc4cc(C(F)(F)F)ccc4[nH]3)cc2)c1	0.41%
COc1ccc(-c2cc(-c3ccc(S(C)(=O)=O)cc3)cnc2N)cn1	1.1%
Cc1[nH]c(C)c(-c2ccc(Oc3ccc(F)cc3)cc2)c(=O)c1Br	4.89%
Cc1cc(=NN=Cc2cccc(Cl)c2)c2cc(F)ccc2[nH]1	5.23%
N=c1cc(C=Cc2ccc(O)cc2)[nH]c2ccccc12	2.26%
COc1ccc(-c2nonc2NC(=O)c2cccc(C)c2)cc1OC	11.9%
COc1ccc(Cl)c(CC2c3cc(O)c(Cl)cc3CCN2C)c1 (stereo not drawn)	-0.53%

Molecular target: Hexose transporter 1 (Plasmodium falciparum) (UniProt O97467)
Assay: ST_JUDE_LEISH: Cytotoxicity at 2uM final concentration against transgenic Leishmania Mexicana promastigotes LmPfHT that are glucose transport deficient and complemented with the Plasmodium falciparum hexose transporter. Activity is measured by DNA content using SYBR green in vitro
Type: functional

Compound	inhibition
N=c1n(CCN2CCCCC2)c2ccccc2n1CC(=O)c1cccc([N+](=O)[O-])c1	4.32%
O=C(Nc1ccc(C(=O)OCC2CCCCC2)cc1)N[C@@H](Cc1ccc(O)cc1)C(=O)NC1CCN(Cc2ccc(O)cc2)C1 (stereo partly drawn)	2.04%
N#Cc1cccc(NC(=O)Nc2ccc3c(c2)CN(Cc2c[nH]c4ncccc24)C3)c1	7.47%
COC(=O)CNC(c1ccccc1)c1cc(Br)ccc1NC(=O)c1ccccc1Br (stereo not drawn)	16.3%
Cc1c(S(=O)(=O)Nc2ccc3nccc(N4CCN[C@H](C)C4)c3c2)sc2ccc(Cl)cc12	0.48%
c1ccc2c(NCCCCCCCCCNc3ccnc4ccccc34)ccnc2c1	4.91%
Cc1cc(N2CCOCC2)nc(Nc2ccc(NC(=O)c3cccc4ccccc34)cc2)n1	8.47%
CCCNC(=O)C1Cc2c([nH]c3ccc(Br)cc23)C2(CCN(CCc3ccccc3)CC2)N1 (stereo not drawn)	0.12%
CN(C)CCCN1CCN(Cc2ccc(-c3ccc(-c4nc5ccccc5[nH]4)s3)cc2)CC1	8.38%
CC(CCc1ccc(OCc2ccccc2)cc1)NCC(O)c1ccccc1 (stereo not drawn)	0.43%
CCN(CC)CCn1c(=N)n(CC(O)c2ccc(Cl)c(Cl)c2)c2ccccc21 (stereo not drawn)	5.43%
CN1CCCN(Cc2ccc(-c3ccc(NC(=O)c4ccc(Cl)cc4)cc3)cc2)CC1	50%
NC(=O)c1cccc(Nc2nccc(Nc3ccc(Oc4c(Cl)cccc4Cl)c(Cl)c3)n2)c1	9.62%
CCc1c(CCNC/C=C/C=C/CNCCc2ccc(OC)c(OC)c2CC)ccc(OC)c1OC	0.39%
Fc1ccc2[nH]c(-c3ccc(-c4cccc(CN5CCCCC5)c4)cc3)nc2c1	1.72%
Cc1cccc2nc(-c3cccc(-c4cccc(C(=O)NCc5nccn5C)c4)c3)[nH]c12	10.8%
Oc1ccc(-c2cc(COc3ccccc3C(F)(F)F)c(C3=CCNCC3)cc2COc2ccccc2C(F)(F)F)cc1	2.67%
COc1ccc2nccc([C@@H](O)CN3CCC(NCc4cnc5c(c4)NC(=O)CS5)C(F)C3)c2c1 (stereo partly drawn)	-0.31%
COc1ccc(CC2(c3ccc(F)cc3)N=C(N)N(CCCc3ccccc3)C2=O)cc1 (stereo not drawn)	5.5%
FC(F)(F)c1cc(C(F)(F)F)c2cc(CNCCCNc3nc4ccccc4[nH]3)[nH]c2c1	0.32%

Compound	inhibition
Cc1cc(=NN=CC=Cc2ccccc2)c2cc(F)ccc2[nH]1	0.85%
Cc1cccc2nc(-c3cccc(-c4cccc(NC(=O)c5ccoc5)c4)c3)[nH]c12	5.37%
CN(C)c1ccc(CN2CCCC(CNC(=O)c3ccc(-c4cccc(C(F)(F)F)c4)s3)C2)cc1 (stereo not drawn)	1.64%
Cc1cc(NCCc2ccccc2)nc(N/C(=N/CC(=O)OC(C)(C)C)Nc2ccc(C(F)(F)F)cc2)n1	0.44%
CC(C)NCc1cccc(-c2ccc(NC(=O)c3cccc(C#N)c3)cc2)c1	0.74%
COc1ccc2nc(C)cc(Nc3ccc(N4CCN(C)CC4)cc3)c2c1	2.03%
O=[N+]([O-])c1ccc(Nc2nc(N/N=C/c3cc(Cl)cc(Cl)c3O)nc(Nc3ccccc3)n2)cc1	2.61%
CCOc1c(C)cc(C(F)(F)F)cc1CNCCCNc1cc(=O)c2ccccc2[nH]1	5.03%
COc1cc2c(cc1OC)CN(c1cc(N)c3cc(OC)c(OC)cc3n1)CC2	0.25%
CN(Cc1ccc(C#N)cc1)C1CCN(c2cc(NC(=O)c3cccc(F)c3)ccn2)CC1	-1.81%
COc1ccc(NC(=O)Nc2cccc(-c3cccc(-c4nc5ccccc5[nH]4)c3)c2)cc1	-0.16%
O=C(/C=C/c1ccc(Cl)cc1)NCCCCCN1CCCC(C(=O)Nc2cccc(Cl)c2)C1 (stereo not drawn)	2.1%
CNCCNCc1cccc(-c2ccc(-c3nc4cc(C(F)(F)F)ccc4[nH]3)cc2)c1	2.51%
COc1ccc(-c2cc(-c3ccc(S(C)(=O)=O)cc3)cnc2N)cn1	0.74%
Cc1[nH]c(C)c(-c2ccc(Oc3ccc(F)cc3)cc2)c(=O)c1Br	4.31%
Cc1cc(=NN=Cc2cccc(Cl)c2)c2cc(F)ccc2[nH]1	5.15%
N=c1cc(C=Cc2ccc(O)cc2)[nH]c2ccccc12	4.1%
COc1ccc(-c2nonc2NC(=O)c2cccc(C)c2)cc1OC	10.7%
COc1ccc(Cl)c(CC2c3cc(O)c(Cl)cc3CCN2C)c1 (stereo not drawn)	-0.87%

— ChEMBL document CHEMBL3433997, “St. Jude Leishmania screening dataset” (2016)
